From the supplement of paper PMC4723716

Test system: Plasmodium falciparum NF54 gametocytes
Test: viability index relative to DMSO control (fraction); higher = less gametocyte killing
Conditions: 12.5 µM, incubation time: 72 h
How it was run: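 Each stage (I–V) of P. falciparum NF54 gametocytes was incubated with compound at 12.5 µM in 384-well plates, in 40 µl of serum-containing medium at 0.50% gametocytemia and 1.25% hematocrit, for 72 hr at 37°C under low oxygen. After 5 µl of 5 µM MitoTracker Red CMXRos was added for 20 min, 5 µl from each well was moved into 40 µl of 500 nM dye in serum-free medium and imaged across three fields after 30 min. The viability index is the gametocyte particle count divided by the plate mean of the solvent-only wells.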

[1] = gametocyte stage: Stage I viability index
[2] = gametocyte stage: Stage II viability index
[3] = gametocyte stage: Stage III viability index
[4] = gametocyte stage: Stage IV viability index
[5] = gametocyte stage: Stage V viability index

| SMILES | viability index [1] | viability index [2] | viability index [3] | viability index [4] | viability index [5] |
| --- | --- | --- | --- | --- | --- |
| Oc1ccc(-c2nc(-c3ccc4oc5ccc(-c6[nH]c(-c7ccc(O)cc7)nc6-c6ccccc6)cc5c4c3)c(-c3ccccc3)[nH]2)cc1 | 0.000874 | 0 | 0 | 0 | 0.013 |
| OC(CNC1CCCCC1)Cn1c2ccccc2c2ccccc21 (stereo not given) | 0.0354 | 0.0493 | 0.178 | 0.277 | 0.198 |
| O=C(CSc1ccc2nnc(-c3cccc(F)c3)n2n1)Nc1ccc2c(c1)OCO2 | 1.01 | 1.02 | 1.16 | 1.16 | 1.37 |
| CC(C)=CCN1CCC(C(=O)Nc2ccc(-c3nc4ccccc4[nH]3)cc2)CC1 | 0.0674 | 0.525 | 0.921 | 0.912 | 0.967 |
| CCOC(=O)c1cnc2ccc(Cl)cc2c1NCCCN(C)C | 0.309 | 0.59 | 0.989 | 1.03 | 0.844 |
| COc1ccc2c(c1)OC(O)(C(F)(F)C(F)(F)F)CC2=O (stereo not given) | 0.676 | 0.929 | 1.15 | 0.97 | 1.11 |
| CCN1CCN(c2cc(C)c3cc(NC(=O)c4ccc(OC)c(OC)c4)ccc3n2)CC1 | 0.33 | 0.677 | 1.04 | 0.818 | 0.901 |
| CCOc1cccc(C(=O)Nc2ccc(-c3nc4ccccc4[nH]3)cc2)c1 | 0.0751 | 0.574 | 1.1 | 0.894 | 0.637 |
| COc1ccc(C(=O)Nc2ccc3nc(N4CCCCC4)cc(C)c3c2)cc1OC | 0.275 | 0.58 | 0.95 | 0.9 | 0.989 |
| COc1cccc(NC(=O)[C@H](C(C)C)n2c(=O)[nH]c3ccccc3c2=O)c1 | 0.0552 | 0.0213 | 0.0736 | 0.286 | 0.341 |
| CCN(CC)CCNc1ncnc2c1[nH]c1ccc(Cl)cc12 | 0.0354 | 0.373 | 0.818 | 0.763 | 0.451 |
| COc1ccccc1N=C1C(=O)c2ccccc2C(O)=C1N1CCCCC1 | 0.0188 | 0.0203 | 0.0297 | 0.0699 | 0.0879 |
| CCCN(CCC)CC(O)COc1ccccc1C(=O)Nc1ccccc1 (stereo not given) | 0.0829 | 0.175 | 0.46 | 0.593 | 0.516 |
| COC(=O)c1ccc(C2C3=C(O)CC(c4ccc(F)cc4)CC3=Nc3ccccc3N2C(=O)c2ccccc2)cc1 (stereo not given) | 0.00524 | 0.005 | 0.0149 | 0 | 0 |
| CN(C)CCNc1cc(-c2ccccc2)nc2ccccc12 | 0.685 | 0.795 | 0.924 | 0.883 | 0.727 |
| OC(Cn1nnc2ccccc21)Cn1c2ccc(Br)cc2c2cc(Br)ccc21 (stereo not given) | 0.634 | 0.684 | 1.04 | 0.972 | 1.21 |
| c1ccc2cc3c(Nc4ccc(N5CCOCC5)cc4)ccnc3cc2c1 | 0.0685 | 0.499 | 0.779 | 1.02 | 1.19 |
| CCOC(=O)c1cnc2ccc(OC)cc2c1Nc1ccc(N2CCN(C)CC2)cc1 | 0.0953 | 0.479 | 0.931 | 0.842 | 0.779 |
| COc1ccc(N2CCN(C(CNC(=O)CC(C)(C)C)c3ccc4c(c3)OCO4)CC2)cc1 (stereo not given) | 1.04 | 0.928 | 1.02 | 0.826 | 0.727 |
| O=C(NC1CCN(Cc2ccccc2)CC1)c1cc(-c2cccnc2)nc2ccc(Cl)cc12 | 0.53 | 0.609 | 0.989 | 1.18 | 0.725 |

| SMILES | viability index [1] | viability index [2] | viability index [3] | viability index [4] | viability index [5] |
| --- | --- | --- | --- | --- | --- |
| O=C(Cc1ccccc1)NC(c1ccc(Cl)cc1)c1c(O)ccc2ccccc12 (stereo not given) | 0.0691 | 0.316 | 0.631 | 0.604 | 0.857 |
| COc1nc(Nc2ccc(C(C)C)cc2)nc(OC)n1 | 1.18 | 0.871 | 0.965 | 1.06 | 0.967 |
| OC1CCCCC1C1(NC(=S)Nc2ccccc2)CCCCC1 (stereo not given) | 0.24 | 0.184 | 0.0868 | 0.108 | 0.247 |
| CCOC(=O)c1cnc2c(CC)cccc2c1O | 1.15 | 0.838 | 0.966 | 0.835 | 0.844 |
| CCc1c(C)c(=N)c2ccccc2n1C | 0.725 | 1.01 | 1.24 | 0.988 | 0.791 |
| CCN(CC)CCNc1ncnc2c1[nH]c1ccc(Br)cc12 | 0.0398 | 0.36 | 0.635 | 0.641 | 0.396 |
| Cc1sc2ncnc(Sc3nc4ccccc4[nH]3)c2c1C | 0.0276 | 0.0135 | 0.0354 | 0.0821 | 0.0659 |
| COc1ccc(-c2c(C)nn3c(N)c(C#N)cnc23)cc1OC | 0.0343 | 0.00676 | 0.0325 | 0.0942 | 0.0769 |
| CN1c2ccccc2N(C)C1c1ccc2c(c1)OCO2 | 0.952 | 0.862 | 1.05 | 0.964 | 1.03 |
| CC1CC2=C(CC1CNCCCN(C)C)C(C)(C)CCC2 (stereo not given) | 0.383 | 0.362 | 0.48 | 0.468 | 0.312 |
| CCCCCCn1c(=N)n(CC(O)COc2cccc(C)c2)c2ccccc21 (stereo not given) | 0.0787 | 0.0425 | 0.0828 | 0.149 | 0.0779 |
| CCOc1ccc(C2N(C)c3ccccc3N2C)cc1 | 0.996 | 1.03 | 1.08 | 0.985 | 0.901 |
| CCCCOC(=O)c1ccc(Nc2cc(C)nc3ccc(OC)cc23)cc1 | 0.0647 | 0.156 | 0.545 | 0.411 | 0.325 |
| Cc1ccc(C)c(-c2csc(Nc3ccc(C)c(C)c3)n2)c1 | 0.856 | 0.815 | 0.82 | 0.639 | 0.558 |
| FC(F)(F)c1cccc(CNC2CCN(CCc3ccccc3)CC2)c1 | 0.0431 | 0.464 | 0.856 | 0.83 | 0.802 |
| FC(F)(F)c1cccc(Nc2nc3ccccc3nc2Nc2cccc(C(F)(F)F)c2)c1 | 0.0175 | 0.0233 | 0.0149 | 0.00633 | 0.0649 |
| Cc1ccc(Nc2nc(-c3ccccn3)cs2)cc1 | 0.193 | 0.22 | 0.109 | 0.173 | 0.121 |
| O=c1nc(C=Cc2ccc(Cl)cc2)oc2ccccc12 | 0.874 | 1.01 | 1 | 0.866 | 0.989 |
| O=C(Nc1ccc(C23CC4CC(CC(c5ccccc5)(C4)C2)C3)cc1)c1cccs1 | 0.939 | 0.824 | 0.986 | 0.744 | 1.14 |
| COc1ccc2nc(C)cc(Nc3cccc(O)c3)c2c1 | 0.105 | 0.564 | 0.896 | 0.991 | 1.1 |

| SMILES | viability index [1] | viability index [2] | viability index [3] | viability index [4] | viability index [5] |
| --- | --- | --- | --- | --- | --- |
| COc1ccccc1CNC(=O)C1c2ccccc2C(=O)N(CC(C)C)C1c1cccs1 (stereo not given) | 0.951 | 0.807 | 1.01 | 0.976 | 1 |
| Cc1ccc(Nc2nc(N)c3ccccc3n2)cc1Cl | 0.0341 | 0.49 | 0.695 | 0.753 | 0.481 |
| C[n+]1c2ccccc2nc2ccc(NCCO)cc21 | 0.0398 | 0.302 | 0.595 | 0.824 | 1.03 |
| COc1ccc2nc(N)nc(C)c2c1 | 0.353 | 0.614 | 0.685 | 0.959 | 1.04 |
| COc1ccc(-c2cc(=O)oc3c4c(ccc23)OCN(Cc2ccc(F)cc2)C4)cc1 | 0.0192 | 0.0833 | 0.406 | 0.516 | 0.545 |
| Cc1cc(C)c2c(c1)OCN(Cc1ccccc1Cl)C2 | 0.0442 | 0.13 | 0.569 | 0.663 | 0.615 |
| Cc1ccc(-c2nc3ccccc3o2)cc1NCc1cc(Cc2ccccc2)ccc1O | 0.0201 | 0.0666 | 0.389 | 0.513 | 0.792 |
| COc1ccc(N2CCN(C(CNC(=O)C3CCCCC3)c3ccc4c(c3)OCO4)CC2)cc1 (stereo not given) | 0.912 | 0.986 | 1.04 | 0.86 | 0.758 |
| Cc1cc(Nc2ccc(C)c(Cl)c2)n2nc(C(F)(F)F)nc2n1 | 0.881 | 1.23 | 0.983 | 1.08 | 0.945 |
| N#Cc1nc(Cc2cccc3ccccc23)oc1N1CCN(C(c2ccccc2)c2ccccc2)CC1 | 1.12 | 0.93 | 1.23 | 0.968 | 1.16 |
| CCOC(=O)c1cnc2ccc(CC)cc2c1O | 0.377 | 0.505 | 0.734 | 0.733 | 0.846 |
| O=C(Nc1ccc(CN2CCOCC2)cc1)c1ccc(-c2ccc(Br)cc2)o1 | 0.141 | 0.543 | 0.926 | 0.787 | 1.16 |
| O=C(Nc1nc(-c2ccccn2)cs1)c1ccccc1Br | 0.0807 | 0.13 | 0.147 | 0.158 | 0.0989 |
| Cc1cc(C=C2SC(=Nc3ccccc3)N(C3CCCC3)C2=O)c(C)n1-c1ccc(Cl)cc1 | 1.05 | 1.03 | 1.03 | 0.894 | 0.879 |
| Nc1ccc(-c2nc3cc(Oc4ccc(Oc5ccc6[nH]c(-c7ccc(N)cc7)nc6c5)cc4)ccc3[nH]2)cc1 | 0.000874 | 0.0108 | 0.0271 | 0.0253 | 0 |
| CCn1nc(-c2ccc(C(=O)OC)cc2)nc2c(=O)n(C)c(=O)nc1-2 | 0.15 | 0.284 | 0.103 | 0.0365 | 0.044 |
| COc1cccc(Nc2nc(NCCO)c3ccccc3n2)c1 | 0.134 | 0.581 | 0.728 | 0.854 | 0.538 |
| COc1cccc(C(=O)Nc2ccc(-c3nc4ccccc4[nH]3)cc2)c1 | 0.295 | 0.595 | 0.852 | 1.03 | 0.883 |
| CCOC(=O)c1cnc2c(C)cccc2c1Nc1ccc(C(C)=O)cc1 | 1.16 | 0.83 | 1.06 | 1.08 | 1.03 |
| CCN(CC)c1ccc(NC(=O)c2cccs2)cc1 | 0.716 | 0.659 | 0.758 | 0.936 | 1.04 |
